# This is part of a sample that, as a whole, favours compounds with a hit. Of some 83,000 tested, about 20% had one in any assay.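 Growth was measured after 48 h exposure to one concentration of compound in 96-well plates. Values under 10 count as active.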 Unmarked numbers belong to inactive results. Activity calls are given as the source filed them.
# Legend:
# Assay in all cases: NCI-60 one-dose screen, 48 h (100 = growth as untreated, 0 = no growth, -100 = all killed)
# Details in all cases: 10 µM unless noted
# SK-MEL-2 melanoma = test system: SK-MEL-2 melanoma
# EKVX NSCLC = test system: EKVX NSCLC
# SN12C renal = test system: SN12C renal
# UO-31 renal = test system: UO-31 renal
# TK-10 renal = test system: TK-10 renal
# ACHN renal = test system: ACHN renal
# CAKI-1 renal = test system: CAKI-1 renal
# A498 renal = test system: A498 renal
# CCRF-CEM leukemia = test system: CCRF-CEM leukemia
# MOLT-4 leukemia = test system: MOLT-4 leukemia
# RPMI-8226 leukemia = test system: RPMI-8226 leukemia
# OVCAR-8 ovarian = test system: OVCAR-8 ovarian
# OVCAR-5 ovarian = test system: OVCAR-5 ovarian
# OVCAR-4 ovarian = test system: OVCAR-4 ovarian
# SK-OV-3 ovarian = test system: SK-OV-3 ovarian
# IGROV1 ovarian = test system: IGROV1 ovarian
# OVCAR-3 ovarian = test system: OVCAR-3 ovarian
# HS 578T breast = test system: HS 578T breast
# NCI/ADR-RES ovarian = test system: NCI/ADR-RES ovarian
Compound,growth (SK-MEL-2 melanoma),growth (EKVX NSCLC),growth (SN12C renal),growth (UO-31 renal),growth (TK-10 renal),growth (ACHN renal),growth (CAKI-1 renal),growth (A498 renal),growth (CCRF-CEM leukemia),growth (MOLT-4 leukemia),growth (RPMI-8226 leukemia),growth (OVCAR-8 ovarian),growth (OVCAR-5 ovarian),growth (OVCAR-4 ovarian),growth (SK-OV-3 ovarian),growth (IGROV1 ovarian) [%],growth (OVCAR-3 ovarian),growth (HS 578T breast),growth (NCI/ADR-RES ovarian)
CCc1ccccc1-n1c(-c2ccc(Cl)cc2)cc(-c2ccc(OC)cc2)c(C#N)c1=O,91.5%,96.1%,99.4%,81.5%,136%,114%,99.8%,110%,-41.4% (active),103%,78.5%,102%,94.7%,90%,103%,80,100%,98.7%,95.1%
CC(C)=C[C@@H]1c2c(c3ccccc3n(C)c2=O)O[C@H]2c3c(c4ccccc4n(C)c3=O)OC(C)(C)[C@@H]12,66.4%,90.9%,115%,63.1%,123%,70.4%,87.7%,102%,46.6%,39.5%,-36.8% (active),90.4%,98.7%,64.9%,118%,–,91.9%,93.2%,75.4%
COc1ccc2c(c1)O/C(=C\c1cccc(OCC(=O)Nc3nc(C)c(C)s3)c1)C2=O,89.3%,-13.4% (active),33.8%,-74.9% (active),111%,98.7%,-82.7% (active),114%,-66.8% (active),19.2%,-59.8% (active),15.1%,12.7%,67.8%,101%,–,-33.1% (active),42.9%,-10.7% (active)
COc1ccc(NC(=O)CSc2nc(C)c(C(C)=O)n2-c2ccc([N+](=O)[O-])cc2)cc1,89.3%,88.1%,94.7%,83.6%,96.9%,95.6%,99.6%,58.1%,111%,92.2%,102%,96.4%,89.8%,102%,–,95.8,119%,94.9%,86%
CCOC(=O)c1ccc(N2NC(=O)/C(=C/c3ccc([N+](=O)[O-])o3)C2=O)cc1,31.8%,111%,119%,100%,106%,104%,108%,109%,89.3%,105%,90.7%,97.9%,108%,110%,117%,–,88.7%,113%,111%
O=[N+]([O-])c1ccc(N2c3ccncc3Sc3ccncc32)cc1,93.8%,88.7%,99%,56.9%,105%,93.7%,87.8%,112%,101%,104%,93.5%,87%,118%,109%,116%,–,94.2%,104%,106%
O=C1NC(=Nc2ccc(Cl)cc2)S/C1=C\c1cn(-c2ccccc2)nc1-c1ccccc1,103%,85.3%,79.3%,87.2%,60.9%,91.9%,94.7%,79.7%,60.6%,81.7%,83.3%,75.1%,98.6%,0.154% (active),104%,79.7,89.2%,71%,91.6%
COc1cccc2c1C(=O)c1c(O)c3c(c(O)c1C2=O)CC(O)(/C(C)=N/NC(=O)CCCCC(=O)N/N=C(\C)C1(O)Cc2c(O)c4c(c(O)c2C(OC2CC(N)C(O)C(C)O2)C1)C(=O)c1c(OC)cccc1C4=O)CC3OC1CC(N)C(O)C(C)O1 (stereo unspecified),-56.9% [5 µM] (active),-16.2% [5 µM] (active),-2.85% [5 µM] (active),-16.9% [5 µM] (active),-29.5% [5 µM] (active),-33.6% [5 µM] (active),-40% [5 µM] (active),-84.5% [5 µM] (active),-26.4% [5 µM] (active),-46.8% [5 µM] (active),-66% [5 µM] (active),5% [5 µM] (active),7.09% [5 µM] (active),-9.94% [5 µM] (active),-7% [5 µM] (active),–,-37.2% [5 µM] (active),-40.4% [5 µM] (active),75.6% [5 µM]
